Experimental data as given in PubChem BioAssay (Tox21).
Where “and” joins values, the source holds several entries; their conditions need not be identical. Equal entries are not always repeated. Records with an inconclusive call do not appear. Calls of active or inactive are those of the source. Unless noted, calls follow the shape of the dose curve; as a rule, active = well fitted curve in the direction sought with a large enough effect in the repeat runs; inconclusive = weak or mixed curves; inactive = no such curve, though single readings can be large; an effect the other way counts as inactive or inconclusive.

What was measured:
[1] = qHTS assay to identify small molecule antagonists of the progesterone receptor (PR) signaling pathway - cell viability counter screen (AID 1346798); also: nearly all actives have a fitted effect of over 50% in size; also: potency is read from the fitted curve at half-maximal effect
Procedure, shortened: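 Viability was determined by ATP-based luminescence (CellTiter-Glo) in PR-UAS-bla HEK293T cells cultured in 2% charcoal-stripped serum and incubated 16 hr with compounds under R5020 stimulation.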

[2] = qHTS assay to identify small molecule antagonists of the TGF-beta/Smad signaling pathway - cell viability counter screen (AID 1346824); also: nearly all actives have a fitted effect of over 50% in size
Procedure, shortened: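 SBE-bla HEK 293T cells, incubated overnight, then compound plus 0.25 ng/mL TGF-beta1 (stock added) for 5 hr at 37 C. Viability was read in the same wells by CellTiter-Glo luminescence after 30 min at room temperature.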

[3] = qHTS assay to identify small molecule agonists of the TGF-beta/Smad signaling pathway - cell viability counter screen (AID 1346829); also: top concentration of the series differs between compounds; nearly all actives have a fitted effect of over 45% in size
Procedure, shortened: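 Same-well cytotoxicity: CellTiter-Glo added after the 2 hr room-temperature beta-lactamase substrate step, luminescence measured 30 min later; cells had 5 hr of compound at 37 C.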

[4] = qHTS assay to identify small molecule agonists of the TGF-beta/Smad signaling pathway (AID 1346859; active = well fitted activation curve with a large enough effect in the signal ratio in the repeat runs, not every such curve was filed as active; the % refers to the signal ratio; also: series mostly up to about 77 µM)
Procedure, shortened: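 Dual-wavelength fluorescence (460/530 nm emission) quantified beta-lactamase expression under the Smad binding element in HEK 293T cells following 5 hr compound treatment at 37 C.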

[5] = target: Thyrotropin-releasing hormone receptor (Homo sapiens) (UniProt P34981); assay: qHTS assay to identify small molecule antagonists of the thyrotropin-releasing hormone receptor (TRHR) signaling pathway (AID 1346877; active = well fitted inhibition curve with a large enough effect in the repeat runs, not every such curve was filed as active; also: series mostly up to about 51 µM)
Procedure, shortened: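 TRHR-expressing HEK293 cells loaded with calcium dye for 2 h at 37 C; compounds pre-incubated 5 min at room temperature before TRH challenge at 1 nM final. Intracellular calcium fluorescence read kinetically for 3 min; 15 concentrations in triplicate.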

[6] = Human pregnane X receptor (PXR) small molecule agonists, qHTS cell viability counter screen (AID 1346977); also: nearly all actives have a fitted effect of over 50% in size; also: potency is read from the fitted curve at half-maximal effect
Procedure, shortened: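 HepG2 cells stably carrying the PXR-Luc reporter are cultured with 5% charcoal-stripped FBS and treated with compounds for 24hr. CellTiter-Fluor is added at 23hr and fluorescence is read after 1hr.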

[7] = Caspase-3/7 induction in CHO-K1 cells by small molecules, qHTS cell viability counter screen (AID 1346979); also: nearly all actives have a fitted effect of over 35% in size; also: potency is read from the fitted curve at half-maximal effect
Procedure, shortened: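 Seeding: 1,500 CHO-K1 cells/well. Rest: 5hr, 37C. Treatment: compounds in DMSO, 16hr. Read: CellTiter-Fluor, 1hr, fluorescence.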

[8] = Caspase-3/7 induction in HepG2 cells by small molecules, qHTS cell viability counter screen (AID 1346981); also: nearly all actives have a fitted effect of over 30% in size; also: potency is read from the fitted curve at half-maximal effect
Procedure, shortened: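 Wild-type HepG2 cells, 2,000/well, settled 5 hr at 37 C, 5% CO2 before compound addition. Viability read by CellTiter-Fluor fluorescence, reagent added after 16 hr compound exposure, then 1 hr at 37C, in the same wells as the caspase read.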

[9] = target: Nuclear receptor subfamily 1 group I member 2 (Homo sapiens) (UniProt O75469); assay: Human pregnane X receptor (PXR) small molecule agonists, qHTS assay (AID 1346982); also: nearly all actives have a fitted effect of over 35% in size; also: potency is read from the fitted curve at half-maximal effect
Procedure, shortened: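 PXR-Luc HepG2 reporter cells (CYP3A4-driven luciferase) in 5% charcoal-stripped FBS medium, plated 5 h before compound addition, then treated 24 h at 37C. Luciferase read by ONE-Glo luminescence after 30 min at room temperature.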

[10] = target: Nuclear receptor subfamily 1 group I member 2 (Homo sapiens) (UniProt O75469); assay: CYP3A4 induction through human pregnane X receptor (PXR) by small molecules, qHTS assay (AID 1346984); also: nearly all actives have a fitted effect of over 40% in size
Procedure, shortened: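 DPX-2 HepG2 cells carrying a PXR response element and CYP3A4-promoter luciferase construct, treated with compounds 24 hr at 37C. Then P450-Glo CYP3A4 Luciferin-IPA substrate (3uM final) for 3 hr at 37C, One-Glo added, luminescence read.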

[11] = target: Nuclear receptor subfamily 1 group I member 2 (Homo sapiens) (UniProt O75469); assay: Human pregnane X receptor (PXR) activation by small molecules, qHTS assay (AID 1346985); also: nearly all actives have a fitted effect of over 40% in size
Procedure, shortened: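 DPX-2 cells (HepG2 co-transfected with a PXR response element and a CYP3A4-promoter luciferase construct) were seeded at 2,000 per well, rested 5 hr at 37C, then exposed to DMSO-dissolved compounds for 24 hr. Activation was read as luciferase luminescence.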

[12] = target: Cytochrome P450 2D6 (Homo sapiens) (UniProt P10635); assay: Cytochrome P450 Family 2 Subfamily D Member 6 (CYP2D6) small molecule antagonists: luciferase reporter qHTS assay (AID 1671196); also: nearly all actives have a fitted effect of over 50% in size; also: potency is read from the fitted curve at half-maximal effect
Procedure, shortened: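 Cell-free P450-Glo system: CYP2D6 with proluciferin substrate was pre-incubated with compound for 10 min, then reacted with NADPH regeneration for 1 h at room temperature. Luciferin product was detected after 20 min, and data were reported as relative luminescence units.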

[13] = target: Cytochrome P450 2C19 (Homo sapiens) (UniProt P33261); assay: Cytochrome P450 Family 2 Subfamily C Member 19 (CYP2C19) small molecule antagonists: luciferase reporter qHTS assay (AID 1671197); also: nearly all actives have a fitted effect of over 65% in size; also: potency is read from the fitted curve at half-maximal effect
Procedure, shortened: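 Quantitative high-throughput screen of the Tox21 library using CYP2C19 with proluciferin substrate. Reaction: NADPH regeneration, 37C, 1 h, after 10 min compound preincubation at room temperature. Readout: luminescence.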

[14] = target: Cytochrome P450 1A2 (Homo sapiens) (UniProt P05177); assay: Cytochrome P450 Family 1 Subfamily A Member 2 (CYP1A2) small molecule antagonists: luciferase reporter qHTS assay (AID 1671199); also: nearly all actives have a fitted effect of over 50% in size; also: potency is read from the fitted curve at half-maximal effect
Procedure, shortened: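 P450-Glo CYP1A2 enzyme–proluciferin substrate mix with compound 10 min at room temperature, then NADPH regeneration 1 h at room temperature. Luciferin detection reagent added, luminescence read after 20 min; furafylline positive control.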

[15] = Caspase-3/7 induction in HepG2 cells by small molecules, qHTS assay (AID 1346978); also: nearly all actives have a fitted effect of over 15% in size
Procedure, shortened: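 Wild-type HepG2 cells, 2,000/well, settled 5 hr at 37 C and 5% CO2, then compound-treated for 17 hr; caspase-3/7 activity read by luminescent Caspase-Glo 3/7 after 30 min at room temperature.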

[16] = Caspase-3/7 induction in CHO-K1 cells by small molecules, qHTS assay (AID 1346980); also: nearly all actives have a fitted effect of over 15% in size
Procedure, shortened: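 Wild-type CHO-K1 cells exposed to compounds for 17hr at 37 C, 5% CO2. Caspase-3/7 activity then measured by Caspase-Glo 3/7 luminescence after 30min at room temperature.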

[17] = target: Cytochrome P450 2C9 (Homo sapiens) (UniProt P11712); assay: Cytochrome P450 Family 2 Subfamily C Member 9 (CYP2C9) small molecule antagonists: luciferase reporter qHTS assay (AID 1671198); also: nearly all actives have a fitted effect of over 50% in size; also: potency is read from the fitted curve at half-maximal effect
Procedure, shortened: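 P450-Glo proluciferin substrate with CYP2C9 enzyme; 10 min RT preincubation, then NADPH regeneration 1 h at 37C; luciferin detection reagent 20 min RT, luminescence in relative luminescence units.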

[18] = target: Thyrotropin-releasing hormone receptor (Homo sapiens) (UniProt P34981); assay: qHTS assay to identify small molecule agonists of the thyrotropin-releasing hormone receptor (TRHR) signaling pathway (AID 1346891; calls by dose curve; also: series mostly up to about 58 µM)
Procedure, shortened: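 Kinetic fluorescence (3 min, 1 s intervals) reported intracellular calcium after compound transfer onto TRHR-Hek293 cells pre-loaded with dye for 2 h at 37 °C.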

[19] = qHTS assay to identify small molecule agonists of the progesterone receptor (PR) signaling pathway - cell viability counter screen (AID 1346799; calls by dose curve; also: nearly all actives have a fitted effect of over 45% in size; also: potency is read from the fitted curve at half-maximal effect)
Procedure, shortened: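 Viability was scored by ATP luminescence (CellTiter-Glo, 30 min, room temperature) in the same wells used for the reporter readout, after 16 hr compound exposure of PR-UAS-bla HEK293T cells.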

Measured: Potency

Cytochrome P450 2C19 (Homo sapiens), sequence (P33261 whole entry, looked up): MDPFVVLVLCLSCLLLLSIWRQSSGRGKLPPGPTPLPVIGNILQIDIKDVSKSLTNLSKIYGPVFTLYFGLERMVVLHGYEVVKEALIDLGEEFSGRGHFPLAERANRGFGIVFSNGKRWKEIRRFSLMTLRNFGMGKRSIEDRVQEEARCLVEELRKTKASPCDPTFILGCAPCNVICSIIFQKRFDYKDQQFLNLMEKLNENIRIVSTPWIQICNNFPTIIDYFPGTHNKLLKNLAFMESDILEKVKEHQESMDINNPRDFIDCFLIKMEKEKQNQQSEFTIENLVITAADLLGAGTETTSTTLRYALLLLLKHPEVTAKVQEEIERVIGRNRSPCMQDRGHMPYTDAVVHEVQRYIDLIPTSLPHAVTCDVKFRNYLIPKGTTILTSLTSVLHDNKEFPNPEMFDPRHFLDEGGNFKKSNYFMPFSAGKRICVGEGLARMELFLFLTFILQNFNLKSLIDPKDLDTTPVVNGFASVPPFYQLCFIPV
Nuclear receptor subfamily 1 group I member 2 (Homo sapiens), sequence (O75469 whole entry, looked up): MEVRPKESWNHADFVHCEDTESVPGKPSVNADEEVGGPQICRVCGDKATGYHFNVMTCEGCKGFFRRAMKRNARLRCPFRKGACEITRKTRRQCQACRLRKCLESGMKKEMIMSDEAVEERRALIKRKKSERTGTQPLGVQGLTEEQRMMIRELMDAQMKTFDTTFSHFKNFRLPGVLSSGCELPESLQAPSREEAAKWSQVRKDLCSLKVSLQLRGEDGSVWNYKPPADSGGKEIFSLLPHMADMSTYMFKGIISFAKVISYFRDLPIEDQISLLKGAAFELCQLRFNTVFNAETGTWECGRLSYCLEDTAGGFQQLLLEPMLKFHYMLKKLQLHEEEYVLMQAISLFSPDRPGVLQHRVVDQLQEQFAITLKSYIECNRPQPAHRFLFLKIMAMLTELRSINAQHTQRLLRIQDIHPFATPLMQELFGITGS
Cytochrome P450 2C9 (Homo sapiens), sequence (P11712 whole entry, looked up): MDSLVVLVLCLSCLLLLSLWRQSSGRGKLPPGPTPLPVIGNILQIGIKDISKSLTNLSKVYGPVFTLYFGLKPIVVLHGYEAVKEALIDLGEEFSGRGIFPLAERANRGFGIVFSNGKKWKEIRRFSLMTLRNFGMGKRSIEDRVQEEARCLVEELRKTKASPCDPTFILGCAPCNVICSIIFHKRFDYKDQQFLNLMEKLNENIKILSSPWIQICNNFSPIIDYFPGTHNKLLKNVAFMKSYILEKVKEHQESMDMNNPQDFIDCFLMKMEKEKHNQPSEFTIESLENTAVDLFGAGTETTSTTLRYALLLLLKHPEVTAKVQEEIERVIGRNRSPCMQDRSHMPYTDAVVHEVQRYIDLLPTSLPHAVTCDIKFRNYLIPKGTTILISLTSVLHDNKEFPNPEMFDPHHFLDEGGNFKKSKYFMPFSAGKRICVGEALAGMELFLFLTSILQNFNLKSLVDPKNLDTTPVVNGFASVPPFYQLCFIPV
Cytochrome P450 1A2 (Homo sapiens), sequence (P05177 whole entry, looked up): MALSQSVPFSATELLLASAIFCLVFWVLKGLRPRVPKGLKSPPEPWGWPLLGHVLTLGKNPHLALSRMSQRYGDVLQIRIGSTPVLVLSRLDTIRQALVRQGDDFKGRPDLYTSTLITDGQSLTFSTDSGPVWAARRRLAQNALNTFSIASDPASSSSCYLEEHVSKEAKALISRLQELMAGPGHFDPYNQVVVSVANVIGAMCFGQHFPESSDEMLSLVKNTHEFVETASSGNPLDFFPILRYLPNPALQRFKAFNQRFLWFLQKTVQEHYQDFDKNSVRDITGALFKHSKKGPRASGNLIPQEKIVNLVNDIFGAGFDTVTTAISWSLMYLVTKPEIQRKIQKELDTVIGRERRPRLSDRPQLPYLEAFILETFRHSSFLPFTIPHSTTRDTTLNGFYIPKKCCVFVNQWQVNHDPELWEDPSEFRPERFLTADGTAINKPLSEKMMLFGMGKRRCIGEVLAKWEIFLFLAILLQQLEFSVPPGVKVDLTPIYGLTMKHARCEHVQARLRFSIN
Thyrotropin-releasing hormone receptor (Homo sapiens), sequence (P34981 whole entry, looked up): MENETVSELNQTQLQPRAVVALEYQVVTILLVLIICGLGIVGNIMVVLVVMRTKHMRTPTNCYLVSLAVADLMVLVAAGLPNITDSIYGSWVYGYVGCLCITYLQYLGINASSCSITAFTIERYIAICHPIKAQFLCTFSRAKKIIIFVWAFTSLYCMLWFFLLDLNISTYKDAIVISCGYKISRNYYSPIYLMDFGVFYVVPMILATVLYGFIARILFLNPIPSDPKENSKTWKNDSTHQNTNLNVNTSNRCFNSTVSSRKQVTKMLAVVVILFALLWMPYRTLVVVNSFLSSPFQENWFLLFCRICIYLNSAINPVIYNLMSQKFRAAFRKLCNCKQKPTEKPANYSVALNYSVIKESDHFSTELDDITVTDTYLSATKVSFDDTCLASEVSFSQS
Cytochrome P450 2D6 (Homo sapiens), sequence (P10635 whole entry, looked up): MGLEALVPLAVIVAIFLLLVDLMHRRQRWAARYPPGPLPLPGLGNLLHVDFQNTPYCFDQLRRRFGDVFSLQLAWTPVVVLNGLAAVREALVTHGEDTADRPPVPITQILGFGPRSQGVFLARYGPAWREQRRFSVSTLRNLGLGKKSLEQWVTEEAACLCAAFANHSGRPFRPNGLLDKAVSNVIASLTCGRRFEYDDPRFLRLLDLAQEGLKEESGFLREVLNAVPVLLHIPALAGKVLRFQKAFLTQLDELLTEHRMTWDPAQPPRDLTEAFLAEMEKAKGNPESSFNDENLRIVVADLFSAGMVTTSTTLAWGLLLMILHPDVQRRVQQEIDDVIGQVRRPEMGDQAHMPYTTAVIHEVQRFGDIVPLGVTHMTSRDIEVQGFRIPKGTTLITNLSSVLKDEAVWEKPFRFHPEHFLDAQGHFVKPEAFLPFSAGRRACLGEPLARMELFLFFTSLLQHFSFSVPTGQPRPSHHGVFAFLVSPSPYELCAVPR

Cc1cccc(C)c1NC(=O)CN1CCN(CCCC(c2ccc(F)cc2)c2ccc(F)cc2)CC1
active: [1] 29.8 µM | [6] 23.7 µM | [7] 29.8 µM | [8] 21.1 µM | [12] 2.45 µM | [13] 43.6 µM
not listed: [15] | [16] | [17] | [18] | [19]
inactive: all other assays above

O=Cc1ccc(F)cc1
active: [12] 35.6 µM
not listed: [3] | [9] | [10] | [11] | [18] | [19]
inactive: all other assays above

O=C1C=CC(=O)N1c1ccccc1
active: [1] 68.6 µM | [6] 48.6 µM | [7] 9.69 µM | [12] 39.9 µM | [13] 20 µM | [17] 28.3 µM | [14] 20 µM
inactive: [4] | [5] | [15] | [16] | [9]

CCc1ccc(O)c(C(C)(C)C)c1
active: [13] 17.8 µM | [17] 31.7 µM | [14] 35.6 µM
inactive: [1] | [2] | [4] | [5] | [18] | [16] | [8] | [9] | [12]

Clc1cc(Cl)c(-c2c(Cl)c(Cl)cc(Cl)c2Cl)cc1Cl
not listed: [5] | [10] | [11] | [15] | [17] | [18] | [19]
inactive: all other assays above

CCOC(=O)N1CCC(=C2c3ccc(Cl)cc3CCc3cccnc32)CC1
inactive: [2] | [3] | [5] | [18] | [15] | [16]
active: [1] 61.1 µM | [7] 43.3 µM and 26.6 µM | [8] 54.5 µM

C=CC(=C)CCC=C(C)C
active: [1] 54.5 µM
not listed: [5] | [10] | [11] | [13] | [17] | [18] | [19]
inactive: all other assays above

CSc1c(Cl)c(Cl)c(Cl)c(Cl)c1Cl
active: [9] 68.2 µM | [14] 14.1 µM
not listed: [2] | [3] | [10] | [11] | [13] | [19]
inactive: all other assays above

C=CC(=O)OCCN(CC)CC
not listed: [5] | [6] | [10] | [11] | [18] | [19]
inactive: all other assays above

O=C(O)CCn1c2c(c3ccccc31)C[C@H](NS(=O)(=O)c1ccc(F)cc1)CC2
active: [17] 17.4 µM
inactive: [1] | [6] | [15] | [7] | [16] | [8] | [12] | [13] | [14]

CCCCCCCC/C=C\CCCCCCCC(=O)N(C)CC(=O)O
active: [1] 68.6 µM | [7] 68.6 µM | [17] 44.8 µM
not listed: [3] | [10] | [11] | [19]
inactive: all other assays above

CCCCNc1c(C(=O)OCC)c(C)nc2c1cnn2CC
inactive: [1] | [2] | [3] | [4] | [6] | [15] | [16] | [8] | [12]
active: [9] 29.8 µM | [17] 27.5 µM | [14] 2.75 µM

CCc1ccc(C)nc1
not listed: [1] | [5] | [10] | [11] | [13] | [17] | [18]
inactive: all other assays above

CCCCOC(=O)C(C)CC (centres undefined)
not listed: [1] | [10] | [11] | [13] | [14] | [15]
inactive: all other assays above

Clc1nc2ccccc2s1
not listed: [1] | [10] | [11] | [13] | [14] | [18]
inactive: all other assays above

CCc1cccc(CC)c1NC(=O)C(=O)O
not listed: [1] | [8] | [10] | [11] | [14] | [17] | [18]
inactive: all other assays above

CN(C)CCCN1c2ccccc2Sc2ccc(C(F)(F)F)cc21
active: [12] 0.617 µM | [13] 4.36 µM | [14] 3.63 µM
inactive: [19] | [2] | [3] | [17]

Cc1oc(-c2ccccc2)nc1CCOc1ccc(C[C@H](Nc2ccccc2C(=O)c2ccccc2)C(=O)O)cc1
inactive: [2] | [3] | [18] | [12] | [14]
active: [19] 27.3 µM | [6] 54.5 µM | [7] 30.6 µM | [8] 43.3 µM | [17] 20 µM
